Data: the supplement of paper PMC11219838
A number with no mark means an inactive call.

tested on: Caenorhabditis elegans dauer (daf-2(e1370)); assay: proportion of mobile C. elegans dauer larvae relative to DMSO control (fraction of DMSO control); higher = more viable, less nematicidal, active = 0.63 or less; extreme values may be limits of the assay; conditions: 60 µM; 5 days; temperature: 20 °C
Experimental: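 DODA library (846 commercial 1,3,4- and 1,2,4-oxadiazole compounds plus commercial nematicide controls) screened at a single dose of 60 µM (0.6% DMSO) in 96-well plates, two biological replicates. Read-outs: C. elegans N2 L1 survival/reproduction score at day 6, 20 °C (0: 0-10 worms, 1: 11-20, 2: 21-50, 3: >50, 4: overgrown/starved). C. elegans daf-2 dauer, D. dipsaci and M. hapla J2 mobility at day 5, 20 °C, and P. penetrans mobility at day 5, 20 °C, each relative to DMSO controls. M. hapla egg hatching at day 12, 25 °C, relative to the mean of 8 DMSO wells on the same plate.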

Row | SMILES | proportion of mobile C. elegans dauer larvae
1 | O=C(NCCc1ncc(C(F)(F)F)cc1Cl)c1ccccc1C(F)(F)F [fluopyram] | 0 (active)
2 | CNC(=O)O/N=C(\SC)C(=O)N(C)C [oxamyl] | 1
3 | CC[C@H](C)[C@H]1O[C@]2(C=C[C@@H]1C)C[C@@H]1C[C@@H](C/C=C(\C)[C@@H](O[C@H]3C[C@H](OC)[C@@H](O[C@H]4C[C@H](OC)[C@@H](O)[C@H](C)O4)[C@H](C)O3)[C@@H](C)/C=C/C=C3\CO[C@@H]4[C@H](O)C(C)=C[C@@H](C(=O)O1)[C@]34O)O2.CO[C@H]1C[C@H](O[C@H]2[C@H](C)O[C@@H](O[C@@H]3/C(C)=C/C[C@@H]4C[C@@H](C[C@]5(C=C[C@H](C)[C@@H](C(C)C)O5)O4)OC(=O)[C@@H]4C=C(C)[C@@H](O)[C@H]5OC/C(=C\C=C\[C@@H]3C)[C@]54O)C[C@@H]2OC)O[C@@H](C)[C@@H]1O [abamectin] | 0.242 (active)
4 | CC(C)NC(=O)N1CC(=O)N(c2cc(Cl)cc(Cl)c2)C1=O [iprodione] | 1
